# Compounds without any hit were thinned out: in the full panel of roughly 79,000, 15% have a hit. A number with no mark means an inactive call. Active and inactive are the calls of the source. Rule as the data show it: active = growth inhibition above about 70%; inactive = the rest.
# What was measured:
# [1] = NCI Yeast Anticancer Drug Screen. Data for the wt2 strain (AID 169);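 also: 0% = growth of vehicle-treated yeast cultures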; details: S. cerevisiae wt2 strain growth inhibition, stronger effect = higher value
# Procedure, shortened: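 Treated yeast vs. vehicle-treated yeast: growth inhibition determined.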
# [2] = NCI Yeast Anticancer Drug Screen. Data for the mlh1 strain (AID 171);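 also: 0% = growth of vehicle-treated control cultures of the same strain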; details: S. cerevisiae mlh1 strain growth inhibition, stronger effect = higher value
# Procedure, shortened: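 A yeast strain with a defined genetic lesion serves as the test organism. Cultures receive compound or vehicle, and growth is measured.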
# [3] = NCI Yeast Anticancer Drug Screen. Data for the sgs1 strain (AID 173);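 also: 0% = growth of vehicle-only control cultures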; details: S. cerevisiae sgs1 mutant, stronger effect = higher value
# Procedure, shortened: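 A genetically defined yeast mutant is incubated with the test compound, and its growth is compared to that of the same strain given vehicle.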
# [4] = NCI Yeast Anticancer Drug Screen. Data for the mlh1 rad18 strain (AID 175); details: S. cerevisiae mlh1 rad18 strain growth inhibition, stronger effect = higher value
# Procedure, shortened: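 Steps: expose repair-defective yeast to compound; measure growth; express inhibition against vehicle-treated controls.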
# [5] = NCI Yeast Anticancer Drug Screen. Data for the rad18 strain (AID 177); details: S. cerevisiae rad18 mutant growth inhibition, stronger effect = higher value
# Procedure, shortened: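 Measured value is growth inhibition of a yeast strain bearing a DNA repair alteration, referenced to vehicle-treated cells.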
# [6] = NCI Yeast Anticancer Drug Screen. Data for the rad52 strain (AID 147);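 also: 0% = growth of vehicle-treated control cultures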; details: S. cerevisiae rad52 mutant growth inhibition, stronger effect = higher value
# Procedure, shortened: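 Here a repair-compromised yeast strain receives each compound; its growth is then quantified and normalised to vehicle-only controls.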
# [7] = NCI Yeast Anticancer Drug Screen. Data for the wt1 strain (AID 149);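 also: 0% = growth of vehicle-treated wt1 cultures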; details: S. cerevisiae wt1 strain (SPY 50644) growth inhibition, stronger effect = higher value
# Procedure, shortened: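 wt1 strain grown with compound or vehicle; inhibition taken from the growth difference.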
# [8] = NCI Yeast Anticancer Drug Screen. Data for the rad50EPP+ strain (AID 151);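 also: 0% = growth of vehicle-treated control cultures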; details: S. cerevisiae rad50 mutant strain, stronger effect = higher value
# Procedure, shortened: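 Read-out is yeast growth inhibition relative to vehicle; cells used were the rad50EPP+ strain.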
# [9] = NCI Yeast Anticancer Drug Screen. Data for the mgt1 strain (AID 153); details: S. cerevisiae mgt1 mutant growth inhibition, stronger effect = higher value
# Procedure, shortened: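 Measured: inhibition of mgt1 yeast growth by compound, normalized to vehicle-treated cultures.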
# [10] = NCI Yeast Anticancer Drug Screen. Data for the rad50 strain (AID 155);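 also: 0% = growth of vehicle-only cultures of the same strain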; details: S. cerevisiae rad50 strain growth inhibition, stronger effect = higher value
# Procedure, shortened: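 DNA repair mutant yeast, compound exposure, growth read-out; inhibition is taken relative to vehicle.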
# [11] = NCI Yeast Anticancer Drug Screen. Data for the mec2-1 strain (AID 157); details: S. cerevisiae mec2-1 strain, stronger effect = higher value
# Procedure, shortened: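 Using mec2-1 yeast: add compound, measure growth, express inhibition versus vehicle-treated cultures.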
# [12] = NCI Yeast Anticancer Drug Screen. Data for the rad14 strain (AID 159);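 also: 0% = growth of vehicle-treated control cultures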; details: S. cerevisiae rad14 strain growth inhibition, stronger effect = higher value
# Procedure, shortened: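 DNA repair-defective yeast, compound-exposed; % growth inhibition derived by comparison with vehicle-treated controls.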
# [13] = NCI Yeast Anticancer Drug Screen. Data for the sgs1 mgt1 strain (AID 161);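 also: 0% = growth of cultures given vehicle only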; details: S. cerevisiae sgs1 mgt1 strain, stronger effect = higher value
# Procedure, shortened: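 This yeast growth screen uses a strain with defined DNA-repair lesions; compound-treated growth is compared with vehicle-treated growth.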
# [14] = NCI Yeast Anticancer Drug Screen. Data for the CLN2oe strain (AID 163);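 also: 0% = growth of vehicle-only control cultures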; details: S. cerevisiae CLN2oe strain, stronger effect = higher value
# Procedure, shortened: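 Whole-cell yeast growth assay. A strain engineered for altered cell-cycle control received compound, and inhibition relative to vehicle-treated cultures was recorded.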
# [15] = NCI Yeast Anticancer Drug Screen. Data for the cln2 rad14 strain (AID 165);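 also: 0% = growth equal to vehicle treated cultures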; details: S. cerevisiae cln2 rad14 strain, stronger effect = higher value
# Procedure, shortened: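 Yeast strain cln2 rad14, bearing defects in cell cycle control and DNA repair, serves as the test system; values reflect growth inhibition compared with vehicle.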
# [16] = NCI Yeast Anticancer Drug Screen. Data for the bub3 strain (AID 167); details: S. cerevisiae bub3 mutant strain, stronger effect = higher value
# Procedure, shortened: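 In this screen, a yeast mutant lacking normal mitotic checkpoint function is challenged with compound. Relative growth versus vehicle gives the inhibition value.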
# [17] = at 5.0 µM (retest, dose inferred, filed as 0.5)
# [18] = at 50.0 µM (retest, dose inferred, filed as 5.0)
structure (smiles),measurement,setting,value
Cc1nc(-[n+]2nc(-c3ccncc3)nn2-c2ccccc2)sc1C,growth inhibition,[1]; at 1.2 µM,-2%
same,growth inhibition,[1]; at 3.7 µM,2%
same,growth inhibition,[1]; at 11.0 µM,18%
same,growth inhibition,[1]; at 33.0 µM,50%
same,growth inhibition,[1]; at 100.0 µM,72% (active)
same,growth inhibition,[2]; at 1.2 µM,-2%
same,growth inhibition,[2]; at 3.7 µM,-5%
same,growth inhibition,[2]; at 11.0 µM,7%
same,growth inhibition,[2]; at 33.0 µM,58%
same,growth inhibition,[2]; at 100.0 µM,72% (active)
same,growth inhibition,[3]; at 1.2 µM,-2%
same,growth inhibition,[3]; at 3.7 µM,7%
same,growth inhibition,[3]; at 11.0 µM,45%
same,growth inhibition,[3]; at 33.0 µM,69%
same,growth inhibition,[3]; at 100.0 µM,77% (active)
same,growth inhibition,[4]; [17],3%
same,growth inhibition,[4]; [18],48%
same,growth inhibition,[4]; at 50.0 µM,76.2% (active)
same,growth inhibition,[5]; at 1.2 µM,1%
same,growth inhibition,[5]; at 3.7 µM,3%
same,growth inhibition,[5]; at 11.0 µM,7%
same,growth inhibition,[5]; at 33.0 µM,46%
same,growth inhibition,[5]; at 100.0 µM,45%
N#CN=Nc1cc(Cl)c(N=NC#N)cc1Cl,growth inhibition,[6]; at 1.2 µM,-27%
same,growth inhibition,[6]; at 3.7 µM,-19%
same,growth inhibition,[6]; at 11.0 µM,-18%
same,growth inhibition,[6]; at 33.0 µM,2%
same,growth inhibition,[6]; at 100.0 µM,68%
same,growth inhibition,[7]; at 1.2 µM,-6%
same,growth inhibition,[7]; at 3.7 µM,-5%
same,growth inhibition,[7]; at 11.0 µM,-6%
same,growth inhibition,[7]; at 33.0 µM,-3%
same,growth inhibition,[7]; at 100.0 µM,47%
same,growth inhibition,[8]; at 1.2 µM,-4%
same,growth inhibition,[8]; at 3.7 µM,-3%
same,growth inhibition,[8]; at 11.0 µM,6%
same,growth inhibition,[8]; at 33.0 µM,31%
same,growth inhibition,[8]; at 100.0 µM,79% (active)
same,growth inhibition,[9]; at 1.2 µM,-10%
same,growth inhibition,[9]; at 3.7 µM,-6%
same,growth inhibition,[9]; at 11.0 µM,-6%
same,growth inhibition,[9]; at 33.0 µM,28%
same,growth inhibition,[9]; at 100.0 µM,70% (active)
same,growth inhibition,[10]; at 1.2 µM,-15%
same,growth inhibition,[10]; at 3.7 µM,-8%
same,growth inhibition,[10]; [17],-22%
same,growth inhibition,[10]; at 11.0 µM,-7%
same,growth inhibition,[10]; at 33.0 µM,3%
same,growth inhibition,[10]; [18],64%
same,growth inhibition,[10]; at 50.0 µM,83.8% (active)
same,growth inhibition,[10]; at 100.0 µM,55%
same,growth inhibition,[11]; at 1.2 µM,-14%
same,growth inhibition,[11]; at 3.7 µM,-17%
same,growth inhibition,[11]; [17],12%
same,growth inhibition,[11]; at 11.0 µM,-18%
same,growth inhibition,[11]; at 33.0 µM,-3%
same,growth inhibition,[11]; [18],87% (active)
same,growth inhibition,[11]; at 50.0 µM,46%
same,growth inhibition,[11]; at 100.0 µM,78% (active)
same,growth inhibition,[12]; at 1.2 µM,1%
same,growth inhibition,[12]; at 3.7 µM,4%
same,growth inhibition,[12]; at 11.0 µM,11%
same,growth inhibition,[12]; at 33.0 µM,32%
same,growth inhibition,[12]; at 100.0 µM,85% (active)
same,growth inhibition,[13]; [17],-5%
same,growth inhibition,[13]; [18],-4%
same,growth inhibition,[13]; at 50.0 µM,60.2%
same,growth inhibition,[14]; at 1.2 µM,-25%
same,growth inhibition,[14]; at 3.7 µM,-6%
same,growth inhibition,[14]; at 11.0 µM,-6%
same,growth inhibition,[14]; at 33.0 µM,-8%
same,growth inhibition,[14]; at 100.0 µM,67%
same,growth inhibition,[15]; [17],33%
same,growth inhibition,[15]; [18],55%
same,growth inhibition,[15]; at 50.0 µM,20.6%
same,growth inhibition,[16]; at 1.2 µM,-19%
same,growth inhibition,[16]; at 3.7 µM,2%
same,growth inhibition,[16]; [17],-1%
same,growth inhibition,[16]; at 11.0 µM,-7%
same,growth inhibition,[16]; at 33.0 µM,25%
same,growth inhibition,[16]; [18],96% (active)
same,growth inhibition,[16]; at 50.0 µM,43.8%
same,growth inhibition,[16]; at 100.0 µM,88% (active)
same,growth inhibition,[1]; at 1.2 µM,2%
same,growth inhibition,[1]; at 3.7 µM,1%
same,growth inhibition,[1]; at 11.0 µM,0%
same,growth inhibition,[1]; at 33.0 µM,3%
same,growth inhibition,[1]; at 100.0 µM,30%
same,growth inhibition,[2]; at 1.2 µM,22%
same,growth inhibition,[2]; at 3.7 µM,10%
same,growth inhibition,[2]; at 11.0 µM,12%
same,growth inhibition,[2]; at 33.0 µM,29%
same,growth inhibition,[2]; at 100.0 µM,87% (active)
same,growth inhibition,[3]; at 1.2 µM,-25%
same,growth inhibition,[3]; at 3.7 µM,-15%
same,growth inhibition,[3]; at 11.0 µM,-13%
same,growth inhibition,[3]; at 33.0 µM,13%
same,growth inhibition,[3]; at 100.0 µM,94% (active)
same,growth inhibition,[4]; [17],-10%
same,growth inhibition,[4]; [18],98% (active)
same,growth inhibition,[4]; at 50.0 µM,38.2%
same,growth inhibition,[5]; at 1.2 µM,-8%
same,growth inhibition,[5]; at 3.7 µM,-16%
same,growth inhibition,[5]; at 11.0 µM,-11%
same,growth inhibition,[5]; at 33.0 µM,14%
same,growth inhibition,[5]; at 100.0 µM,82% (active)

# Reference: PubChem BioAssay (NCI)
